Reference: PubChem BioAssay (NCI)
About 79,000 compounds went through this panel and 15% of them were active in at least one assay; those are over-represented in the sample as a whole. Active and inactive are the calls of the source. Rule as the data show it: active = growth inhibition above about 70%; inactive = the rest.

How the values were obtained:
[1] = NCI Yeast Anticancer Drug Screen. Data for the rad52 strain (AID 147);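 also: 0% = growth of vehicle-treated control cultures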; conditions: S. cerevisiae rad52 mutant growth inhibition, active compounds read high
In short: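 Genetically altered yeast (DNA damage repair defect) treated with compound; inhibition calculated relative to vehicle.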

[2] = NCI Yeast Anticancer Drug Screen. Data for the wt1 strain (AID 149);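 also: 0% = growth of vehicle-treated wt1 cultures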; conditions: S. cerevisiae wt1 strain (SPY 50644) growth inhibition, active compounds read high
In short: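 Each compound is tested on wt1 yeast and the loss of growth versus vehicle gives the inhibition value.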

[3] = NCI Yeast Anticancer Drug Screen. Data for the rad50EPP+ strain (AID 151);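 also: 0% = growth of vehicle-treated control cultures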; conditions: S. cerevisiae rad50 mutant strain, active compounds read high
In short: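 Strain rad50EPP+; compound exposure; % growth inhibition vs vehicle.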

[4] = NCI Yeast Anticancer Drug Screen. Data for the mgt1 strain (AID 153); conditions: S. cerevisiae mgt1 mutant growth inhibition, active compounds read high
In short: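 Read-out: yeast growth inhibition vs vehicle control. Strain mgt1, drawn from a panel altered in DNA damage repair or cell cycle control.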

[5] = NCI Yeast Anticancer Drug Screen. Data for the rad50 strain (AID 155);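 also: 0% = growth of vehicle-only cultures of the same strain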; conditions: S. cerevisiae rad50 strain growth inhibition, active compounds read high
In short: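 Vehicle-treated cultures provide the reference for the growth inhibition reported for compound-exposed, repair-deficient yeast.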

[6] = NCI Yeast Anticancer Drug Screen. Data for the mec2-1 strain (AID 157); conditions: S. cerevisiae mec2-1 strain, active compounds read high
In short: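 Cells of the genetically defined mec2-1 yeast strain are incubated with test compound. Inhibition of growth is calculated against vehicle-treated controls.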

[7] = NCI Yeast Anticancer Drug Screen. Data for the rad14 strain (AID 159);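 also: 0% = growth of vehicle-treated control cultures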; conditions: S. cerevisiae rad14 strain growth inhibition, active compounds read high
In short: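 Inhibition of growth is reported for a repair-deficient yeast mutant following compound treatment, calculated relative to cultures that received vehicle.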

[8] = NCI Yeast Anticancer Drug Screen. Data for the sgs1 mgt1 strain (AID 161);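 also: 0% = growth of cultures given vehicle only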; conditions: S. cerevisiae sgs1 mgt1 strain, active compounds read high
In short: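 Mutant yeast exposed to compound; growth scored against vehicle-only wells.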

[9] = NCI Yeast Anticancer Drug Screen. Data for the CLN2oe strain (AID 163);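 also: 0% = growth of vehicle-only control cultures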; conditions: S. cerevisiae CLN2oe strain, active compounds read high
In short: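 Strain altered in cell-cycle control, incubated with compound; growth compared to solvent-treated controls.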

[10] = NCI Yeast Anticancer Drug Screen. Data for the cln2 rad14 strain (AID 165);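 also: 0% = growth equal to vehicle treated cultures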; conditions: S. cerevisiae cln2 rad14 strain, active compounds read high
In short: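 The screen exposed genetically defined yeast (cln2 rad14) to test compounds and scored growth inhibition relative to vehicle-treated controls.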

[11] = NCI Yeast Anticancer Drug Screen. Data for the bub3 strain (AID 167); conditions: S. cerevisiae bub3 mutant strain, active compounds read high
In short: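 Mutant yeast screening strain plus compound; vehicle-treated cultures serve as the 0% inhibition reference.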

[12] = NCI Yeast Anticancer Drug Screen. Data for the wt2 strain (AID 169); conditions: S. cerevisiae wt2 strain growth inhibition, active compounds read high
In short: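 Steps: yeast strain treated with compound; growth recorded; inhibition calculated relative to cultures given vehicle alone.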

[13] = NCI Yeast Anticancer Drug Screen. Data for the mlh1 strain (AID 171);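 also: 0% = growth of vehicle-treated control cultures of the same strain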; conditions: S. cerevisiae mlh1 strain growth inhibition, active compounds read high
In short: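 Yeast screen: mutant strain plus compound, growth scored against vehicle control wells.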

[14] = NCI Yeast Anticancer Drug Screen. Data for the sgs1 strain (AID 173);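 also: 0% = growth of vehicle-only control cultures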; conditions: S. cerevisiae sgs1 mutant, active compounds read high
In short: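 Inhibition of yeast growth served as the measure. The mutant strain was treated with each compound, and growth was normalised to cultures receiving vehicle alone.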

[15] = NCI Yeast Anticancer Drug Screen. Data for the mlh1 rad18 strain (AID 175); conditions: S. cerevisiae mlh1 rad18 strain growth inhibition, active compounds read high
In short: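 Compound-treated yeast growth, normalised to vehicle controls. Strain bears defined DNA repair mutations.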

[16] = NCI Yeast Anticancer Drug Screen. Data for the rad18 strain (AID 177); conditions: S. cerevisiae rad18 mutant growth inhibition, active compounds read high
In short: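 Inhibition values reflect reduced yeast growth compared with vehicle-treated controls, using a strain engineered with a DNA damage repair defect.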

[17] = at 5.0 µM (retest, dose inferred, filed as 0.5)
[18] = at 50.0 µM (retest, dose inferred, filed as 5.0)

Measured: growth inhibition

COC(=O)C1(C)CCc2c(ccc3ccccc23)C1=O (stereo not drawn)
active: [11]; [18] 78% | [11]; at 50.0 µM 81% | [11]; at 100.0 µM 75% | [12]; at 100.0 µM 80%
inactive: [1]; at 1.2 µM -1% | [1]; at 3.7 µM 4% | [1]; at 11.0 µM 12% | [1]; at 33.0 µM 4% | [1]; at 100.0 µM 44% | [2]; at 1.2 µM 0% | [2]; at 3.7 µM -2% | [2]; at 11.0 µM -3% | [2]; at 33.0 µM -2% | [2]; at 100.0 µM -13% | [3]; at 1.2 µM -1% | [3]; at 3.7 µM 13% | [3]; at 11.0 µM 28% | [3]; at 33.0 µM 23% | [3]; at 100.0 µM 49% | [4]; at 1.2 µM -1% | [4]; at 3.7 µM 0% | [4]; at 11.0 µM -1% | [4]; at 33.0 µM -2% | [4]; at 100.0 µM 30% | [5]; at 1.2 µM -1% | [5]; at 3.7 µM 6% | [5]; [17] -13% | [5]; at 11.0 µM 13% | [5]; at 33.0 µM -87% | [5]; [18] 29% | [5]; at 50.0 µM 39.9% | [5]; at 100.0 µM 42% | [6]; at 1.2 µM 1% | [6]; at 3.7 µM -1% | [6]; [17] -14% | [6]; at 11.0 µM -2% | [6]; at 33.0 µM 0% | [6]; [18] -17% | [6]; at 50.0 µM 27.1% | [6]; at 100.0 µM 13% | [7]; at 1.2 µM -1% | [7]; at 3.7 µM 4% | [7]; at 11.0 µM 12% | [7]; at 33.0 µM 14% | [7]; at 100.0 µM 19% | [8]; [17] -5% | [8]; [18] 47% | [8]; at 50.0 µM 64.3% | [9]; at 1.2 µM -4% | [9]; at 3.7 µM 4% | [9]; at 11.0 µM 6% | [9]; at 33.0 µM 11% | [9]; at 100.0 µM 15% | [10]; [17] -10% | [10]; [18] 12% | [10]; at 50.0 µM 1.75% | [11]; at 1.2 µM 37% | [11]; at 3.7 µM 49% | [11]; [17] 40% | [11]; at 11.0 µM 57% | [11]; at 33.0 µM 65% | [12]; at 1.2 µM -5% | [12]; at 3.7 µM -2% | [12]; at 11.0 µM 9% | [12]; at 33.0 µM -5% | [13]; at 1.2 µM -2% | [13]; at 3.7 µM 2% | [13]; at 11.0 µM 7% | [13]; at 33.0 µM 5% | [13]; at 100.0 µM 32% | [14]; at 1.2 µM -14% | [14]; at 3.7 µM 3% | [14]; at 11.0 µM 16% | [14]; at 33.0 µM 34% | [14]; at 100.0 µM 67% | [15]; [17] -11% | [15]; [18] 57% | [15]; at 50.0 µM 26.5% | [16]; at 1.2 µM -5% | [16]; at 3.7 µM 6% | [16]; at 11.0 µM 10% | [16]; at 33.0 µM 7% | [16]; at 100.0 µM 53%
